A short description of test [1]: Primary qHTS for Huh7 cytotoxicity: counterscreen for inhibitors of MERS-S pseudotyped particle cell entry (AID 1479147). (Quantitative high-throughput screening tests each substance at several concentrations.)
Test [2] in a line: Primary qHTS for inhibitors of MERS-S pseudo-typed particle cell entry (AID 1479149). Also: nearly all actives have a fitted effect of over 60% in size. As to activity change, negative = inhibition: % is scaled to controls: 0 for no effect and ±100 for the full control effect.
Test [3] is described as follows: Primary qHTS for Vero E6 cytotoxicity: counterscreen for inhibitors of SARS-S pseudo-typed particle cell entry (AID 1479150).
The nature of test [4]: Cytotoxicity counterscreen for inhibitors of SARS-CoV-2 cell entry (AID 1645845). Also: nearly all actives have a fitted effect of over 50% in size. The method, boiled down:
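Expi293F/hACE2 cells seeded overnight; cpd pin-transferred in DMSO, 1 h preincubation, + media, 48 h 37 C 5% CO2; ATPLite 1step luminescence; normalized to cells and no cells.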

Test [5] can be described thus: Primary qHTS to identify inhibitors of SARS-CoV-2 cell entry (AID 1645846). Also: nearly all actives have a fitted effect of over 45% in size. The conditions noted are these: activity change, negative = inhibition: at 57.1 µM (top of the series) unless noted. The method, boiled down: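 Data are normalized to wells receiving SARS-CoV-2-S pseudoparticles and those given bald particles. Entry signal was luciferase luminescence in stable hACE2 Expi293F cells, 48 hr post-infection, after 1 hr compound pretreatment.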

Results filed as inconclusive are left out. Calls of active or inactive are those of the source. Calls follow the shape of the full dose curve.

As for `Cc1cn[nH]c1`, the Potency entry in test [1], in test [2], in test [3] and in test [4] was “inactive” in each case. In addition, the activity change, negative = inhibition in test [5] worked out at 4.3%.

Take `Nc1nc2c(ncn2COCCO)c(=O)[nH]1`: the Potency result in test [1], in test [2], in test [3], in test [4] and in test [5] was “inactive” throughout.

With `C[N+]1(C)CCC(OC(=O)C(O)(c2ccccc2)C2CCCC2)C1` (stereo not drawn), the Potency entry in test [1], in test [2], in test [3], in test [4] and in test [5] was “inactive” throughout.

Take `CCOc1ccc2ccccc2c1C(=O)N[C@@H]1C(=O)N2[C@@H]1SC(C)(C)[C@@H]2C(=O)O`: the Potency result in test [1], in test [2], in test [3], in test [4] and in test [5] was “inactive” each time.

For the molecule `CC1=C(C(=O)O)N2C(=O)[C@@H](NC(=O)[C@H](N)c3ccc(O)cc3)[C@H]2SC1`, the Potency entry in test [1], in test [2], in test [3] and in test [4] was “inactive” each time.

In the case of `Cc1cn([C@H]2C=C[C@@H](CO)O2)c(=O)[nH]c1=O`, the Potency result in test [1], in test [2], in test [3] and in test [4] was “inactive” each time. For the same molecule, the activity change, negative = inhibition in test [5] is -21.1%.

Take `CCCCc1ncc(/C=C(\Cc2cccs2)C(=O)O)n1Cc1ccc(C(=O)O)cc1`: the Potency entry in test [1], in test [2], in test [3] and in test [4] was “inactive” throughout.

Take `Cc1[nH]c(=O)c(C#N)cc1-c1ccncc1`: the Potency entry in test [1], in test [2], in test [3], in test [4] and in test [5] was “inactive” throughout.

`Cc1ccc(S(=O)(=O)NC(=O)NN2CC3CCCC3C2)cc1` (stereo not drawn): the Potency entry in test [1], in test [2], in test [3], in test [4] and in test [5] was “inactive” in each case.

In the case of `Oc1cn2c(n1)Nc1ccc(Cl)c(Cl)c1C2`, the Potency result in test [1], in test [2], in test [3], in test [4] and in test [5] was “inactive” each time.

In the case of `C[n+]1ccccc1/C=N/O`, the Potency result in test [1], in test [2], in test [3], in test [4] and in test [5] was “inactive” in each case.

`Cc1ccc2c(n1)Oc1ccc(C(C)C(=O)OCC(=O)N(C)C)cc1C2` (stereo not drawn): the Potency entry in test [1], in test [2], in test [3], in test [4] and in test [5] was “inactive” in each case.

Consider `CC(=O)SC[C@@H](C)C(=O)N1CCC[C@H]1C(=O)N[C@@H](Cc1ccccc1)C(=O)O`, for which the Potency entry in test [1], in test [2], in test [3] and in test [4] was “inactive” in each case. Further, in test [5], the activity change, negative = inhibition is -7.21%.

On to `CC(C)(O)c1ccccc1CC[C@@H](SCC1(CC(=O)O)CC1)c1cccc(/C=C/c2ccc3ccc(Cl)cc3n2)c1`, for which the Potency entry in test [1], in test [2], in test [3], in test [4] and in test [5] was “inactive” throughout.

(Values after PubChem BioAssay (NCATS).)
